According to PubChem BioAssay (NCI):
About 79,000 compounds went through this panel and 15% of them were active in at least one assay; those are over-represented in the sample as a whole. Active and inactive are the calls of the source. Rule as the data show it: active = growth inhibition above about 70%; inactive = the rest.

Legend:
[1] = NCI Yeast Anticancer Drug Screen. Data for the rad52 strain (AID 147);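 also: 0% = growth of vehicle-treated control cultures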; conditions: S. cerevisiae rad52 mutant growth inhibition, stronger effect = higher value
How it was run: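 DNA repair-defective yeast; compound exposure; growth scored against vehicle controls.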

[2] = NCI Yeast Anticancer Drug Screen. Data for the wt1 strain (AID 149);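 also: 0% = growth of vehicle-treated wt1 cultures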; conditions: S. cerevisiae wt1 strain (SPY 50644) growth inhibition, stronger effect = higher value
How it was run: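 Growth inhibition read against vehicle controls after compound exposure of the wt1 yeast strain.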

[3] = NCI Yeast Anticancer Drug Screen. Data for the mgt1 strain (AID 153); conditions: S. cerevisiae mgt1 mutant growth inhibition, stronger effect = higher value
How it was run: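 Growth inhibition relative to vehicle controls was scored for the mgt1 yeast strain after compound exposure.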

[4] = NCI Yeast Anticancer Drug Screen. Data for the rad50 strain (AID 155);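 also: 0% = growth of vehicle-only cultures of the same strain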; conditions: S. cerevisiae rad50 strain growth inhibition, stronger effect = higher value
How it was run: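 Readout: growth inhibition relative to vehicle-treated cultures. Compound exposure was carried out in a genetically defined yeast strain deficient in DNA damage repair.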

[5] = NCI Yeast Anticancer Drug Screen. Data for the mec2-1 strain (AID 157); conditions: S. cerevisiae mec2-1 strain, stronger effect = higher value
How it was run: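 Growth inhibition is read against vehicle-treated controls after compound exposure of the mec2-1 yeast strain, which is defective in DNA damage repair or cell cycle control.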

[6] = NCI Yeast Anticancer Drug Screen. Data for the rad14 strain (AID 159);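 also: 0% = growth of vehicle-treated control cultures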; conditions: S. cerevisiae rad14 strain growth inhibition, stronger effect = higher value
How it was run: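 Growth inhibition vs vehicle controls; genetically altered yeast strain (DNA damage repair defect) treated with test compounds.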

[7] = NCI Yeast Anticancer Drug Screen. Data for the sgs1 mgt1 strain (AID 161);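 also: 0% = growth of cultures given vehicle only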; conditions: S. cerevisiae sgs1 mgt1 strain, stronger effect = higher value
How it was run: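 Growth of a repair-deficient yeast mutant was monitored after compound treatment and expressed as inhibition relative to vehicle-treated cultures.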

[8] = NCI Yeast Anticancer Drug Screen. Data for the CLN2oe strain (AID 163);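 also: 0% = growth of vehicle-only control cultures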; conditions: S. cerevisiae CLN2oe strain, stronger effect = higher value
How it was run: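 Compound-treated yeast; growth vs vehicle ctrl = % inhibition. Genetically altered strain (cell-cycle control).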

[9] = NCI Yeast Anticancer Drug Screen. Data for the cln2 rad14 strain (AID 165);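 also: 0% = growth equal to vehicle treated cultures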; conditions: S. cerevisiae cln2 rad14 strain, stronger effect = higher value
How it was run: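 Growth inhibition, relative to vehicle-treated controls, is the read-out. The test organism is a yeast strain with defined genetic alterations, cln2 rad14.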

[10] = NCI Yeast Anticancer Drug Screen. Data for the bub3 strain (AID 167); conditions: S. cerevisiae bub3 mutant strain, stronger effect = higher value
How it was run: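 Readout: yeast growth inhibition, expressed relative to vehicle-only wells. The test organism is a mutant strain from a panel with lesions in DNA repair or checkpoint genes.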

[11] = NCI Yeast Anticancer Drug Screen. Data for the wt2 strain (AID 169);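 also: 0% = growth of vehicle-treated yeast cultures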; conditions: S. cerevisiae wt2 strain growth inhibition, stronger effect = higher value
How it was run: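 Compound exposure of yeast; growth compared with vehicle controls; inhibition reported.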

[12] = NCI Yeast Anticancer Drug Screen. Data for the mlh1 strain (AID 171);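 also: 0% = growth of vehicle-treated control cultures of the same strain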; conditions: S. cerevisiae mlh1 strain growth inhibition, stronger effect = higher value
How it was run: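 Compounds are applied to a genetically altered yeast strain, and its growth is compared with that of vehicle-treated cultures to give percent inhibition.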

[13] = NCI Yeast Anticancer Drug Screen. Data for the sgs1 strain (AID 173);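 also: 0% = growth of vehicle-only control cultures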; conditions: S. cerevisiae sgs1 mutant, stronger effect = higher value
How it was run: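 Compounds applied to genetically altered yeast; growth compared with vehicle-treated cultures to give % inhibition.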

[14] = NCI Yeast Anticancer Drug Screen. Data for the mlh1 rad18 strain (AID 175); conditions: S. cerevisiae mlh1 rad18 strain growth inhibition, stronger effect = higher value
How it was run: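 Cells of a genetically altered yeast strain, deficient in DNA damage repair, were treated with compound. Their growth was then compared with that of vehicle-treated cultures to give inhibition.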

[15] = NCI Yeast Anticancer Drug Screen. Data for the rad18 strain (AID 177); conditions: S. cerevisiae rad18 mutant growth inhibition, stronger effect = higher value
How it was run: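 Compounds are applied to a repair-deficient yeast strain, and growth is compared with that of vehicle-treated cultures to give percent inhibition.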

[16] = NCI Yeast Anticancer Drug Screen. Data for the rad50EPP+ strain (AID 151);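 also: 0% = growth of vehicle-treated control cultures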; conditions: S. cerevisiae rad50 mutant strain, stronger effect = higher value
How it was run: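 rad50EPP+ yeast treated with test compounds. Readout: growth vs vehicle control.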

[17] = at 5.0 µM (retest, dose inferred, filed as 0.5)
[18] = at 50.0 µM (retest, dose inferred, filed as 5.0)

Measured: growth inhibition

Brc1ccc(B2Nc3ccccc3N2)cc1
active: [4]; at 50.0 µM 73.8% | [7]; [18] 77% | [7]; at 50.0 µM 82.1% | [9]; at 50.0 µM 71.7% | [10]; [18] 73% | [10]; at 50.0 µM 84.8% | [14]; [18] 87% | [14]; at 50.0 µM 82.5%
inactive: [1]; at 1.2 µM 3% | [1]; at 3.7 µM 14% | [1]; at 11.0 µM 29% | [1]; at 33.0 µM 42% | [1]; at 100.0 µM 46% | [2]; at 1.2 µM -2% | [2]; at 3.7 µM -1% | [2]; at 11.0 µM 16% | [2]; at 33.0 µM 31% | [2]; at 100.0 µM 40% | [3]; at 1.2 µM -5% | [3]; at 3.7 µM -2% | [3]; at 11.0 µM 10% | [3]; at 33.0 µM 25% | [3]; at 100.0 µM 5% | [4]; at 1.2 µM 6% | [4]; at 3.7 µM 14% | [4]; [17] 21% | [4]; at 11.0 µM 29% | [4]; at 33.0 µM 44% | [4]; [18] 53% | [4]; at 100.0 µM 54% | [5]; at 1.2 µM 1% | [5]; at 3.7 µM 6% | [5]; [17] 17% | [5]; at 11.0 µM 18% | [5]; at 33.0 µM 31% | [5]; [18] 59% | [5]; at 50.0 µM 56.8% | [5]; at 100.0 µM 46% | [6]; at 1.2 µM 13% | [6]; at 3.7 µM 24% | [6]; at 11.0 µM 37% | [6]; at 33.0 µM 53% | [6]; at 100.0 µM 63% | [7]; [17] 31% | [8]; at 1.2 µM -3% | [8]; at 3.7 µM 5% | [8]; at 11.0 µM 29% | [8]; at 33.0 µM 39% | [8]; at 100.0 µM 43% | [9]; [17] 12% | [9]; [18] 40% | [10]; at 1.2 µM 9% | [10]; at 3.7 µM 19% | [10]; [17] 30% | [10]; at 11.0 µM 15% | [10]; at 33.0 µM 43% | [10]; at 100.0 µM 52% | [11]; at 1.2 µM -4% | [11]; at 3.7 µM -4% | [11]; at 11.0 µM 6% | [11]; at 33.0 µM 17% | [11]; at 100.0 µM 27% | [12]; at 1.2 µM 0% | [12]; at 3.7 µM 6% | [12]; at 11.0 µM 17% | [12]; at 33.0 µM 28% | [12]; at 100.0 µM 44% | [13]; at 1.2 µM 0% | [13]; at 3.7 µM 6% | [13]; at 11.0 µM 23% | [13]; at 33.0 µM 35% | [13]; at 100.0 µM 45% | [14]; [17] 47% | [15]; at 1.2 µM -2% | [15]; at 3.7 µM 1% | [15]; at 11.0 µM 13% | [15]; at 33.0 µM 23% | [15]; at 100.0 µM 36%

COc1ccc(C2CC(C)(N3CCCC3)Oc3cc4c(cc32)OCO4)cc1 (stereo unspecified)
inactive: [1]; at 1.2 µM 4% | [1]; at 3.7 µM 5% | [1]; at 11.0 µM 4% | [1]; at 33.0 µM 32% | [2]; at 1.2 µM -3% | [2]; at 3.7 µM -3% | [2]; at 11.0 µM -5% | [2]; at 33.0 µM -9% | [2]; at 100.0 µM 11% | [16]; at 1.2 µM 4% | [16]; at 3.7 µM 4% | [16]; at 11.0 µM 3% | [16]; at 33.0 µM 9% | [16]; at 100.0 µM -3% | [4]; at 1.2 µM 5% | [4]; at 3.7 µM 1% | [4]; [17] -7% | [4]; at 11.0 µM 0% | [4]; at 33.0 µM 37% | [4]; [18] 25% | [4]; at 50.0 µM 64.5% | [5]; at 1.2 µM -1% | [5]; at 3.7 µM -1% | [5]; [17] 11% | [5]; at 11.0 µM -4% | [5]; at 33.0 µM 1% | [5]; [18] 9% | [5]; at 50.0 µM 9.8% | [5]; at 100.0 µM 36% | [7]; [17] -6% | [7]; [18] 47% | [7]; at 50.0 µM 61.5% | [8]; at 1.2 µM 2% | [8]; at 3.7 µM -1% | [8]; at 11.0 µM -6% | [8]; at 33.0 µM 6% | [8]; at 100.0 µM 68% | [9]; [17] 8% | [9]; [18] 34% | [9]; at 50.0 µM 19.4% | [10]; at 1.2 µM 1% | [10]; at 3.7 µM 5% | [10]; [17] 22% | [10]; at 11.0 µM -21% | [10]; at 33.0 µM 22% | [10]; at 50.0 µM 41.4% | [11]; at 1.2 µM -7% | [11]; at 3.7 µM -1% | [11]; at 11.0 µM -13% | [11]; at 33.0 µM 6% | [12]; at 1.2 µM 3% | [12]; at 3.7 µM -1% | [12]; at 11.0 µM -4% | [12]; at 33.0 µM 13% | [13]; at 1.2 µM -4% | [13]; at 3.7 µM 9% | [13]; at 11.0 µM -18% | [13]; at 33.0 µM 17% | [14]; [17] 2% | [15]; at 1.2 µM 5% | [15]; at 3.7 µM 7% | [15]; at 11.0 µM 12% | [15]; at 33.0 µM 35%
active: [1]; at 100.0 µM 94% | [4]; at 100.0 µM 92% | [10]; [18] 74% | [10]; at 100.0 µM 87% | [11]; at 100.0 µM 92% | [12]; at 100.0 µM 83% | [13]; at 100.0 µM 83% | [14]; [18] 75% | [14]; at 50.0 µM 76.7% | [15]; at 100.0 µM 77%
